For the test, the system named is MOLM14. As to the kind of experiment: cell viability relative to vehicle control; higher = less cytotoxic. Particulars: 10 µM; SRSF2 genotype: SRSF2 wt/wt. In a few lines: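 Screening covered the Selleck bioactive, kinase and epigenetic probe libraries, less identity-inconsistent compounds, on CRISPR-edited mutant clones and isogenic wild-type clones of four leukaemia lines. Cells, at 2000 per well in 50 µL medium, received a single 10 µM acoustically dispensed dose. After 48 h the supernatant was removed and CellTiter-Glo luminescence was read. Viability was analysed in Genedata Screener as percent of the on-plate vehicle control.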
`NC(=O)NO` [Hydroxyurea (Cytodrox)]: the cell viability was found to be 108%.

With `Nc1ncnc2c1nc(Br)n2[C@@H]1O[C@@H]2COP(=O)(O)O[C@H]2[C@H]1O` [8-Bromo-cAMP], the cell viability came out at 60%.

As to `Cc1cccc(Nc2nc(-c3ccncc3)cs2)c1`, the cell viability worked out at 84.9%.

In the case of `CC12CCC(CC1)C(C)(C)O2` [Eucalyptol], the cell viability was found to be 101%.

In the case of `CCc1c(Cl)c(O)c(Cl)c(O)c1C(=O)O[C@H]1[C@H](O)[C@H](OC)[C@H](OC/C2=C\C=C\C[C@H](O)/C(C)=C/[C@H](CC)[C@@H](O[C@@H]3OC(C)(C)[C@@H](OC(=O)C(C)C)[C@H](O)[C@@H]3O)/C(C)=C/C(C)=C/C[C@@H]([C@@H](C)O)OC2=O)O[C@@H]1C` [Fidaxomicin], the cell viability amounted to 84.6%.

On to `CO[C@H]1/C=C/O[C@@]2(C)Oc3c(C)c(O)c4c(O)c(c(/C=N/N5CCN(C)CC5)c(O)c4c3C2=O)NC(=O)/C(C)=C\C=C\[C@H](C)[C@H](O)[C@@H](C)[C@@H](O)[C@@H](C)[C@H](OC(C)=O)[C@@H]1C` [Rifampin], for which the cell viability amounted to 95.7%.

On to `COc1ccc(C2CNC(=O)C2)cc1OC1CCCC1` (stereo not drawn) [S-(+)-Rolipram], for which the cell viability amounted to 108%.

Take `C#C[C@]1(O)CC[C@H]2[C@@H]3CCc4cc(OC5CCCC5)ccc4[C@H]3CC[C@@]21C` [Quinestrol]: the cell viability came to 79.2%.

For the compound `COc1cccc2cc(-c3nc([C@H]4CC[C@H](C(=O)O)CC4)n4ncnc(N)c34)[nH]c12`, the cell viability was 24.9%.

Regarding `O=C(/C=C/c1ccc(O)c(O)c1)c1ccc(O)cc1O` [Butein], the cell viability is 47.8%.

As for `CN(C)c1ccc(C(=O)NCCCCCCC(=O)NO)cc1`, the cell viability is 0.66%.

As usually defined, the cell viability is a read-out of living cells in per cent, often relative to untreated cells.
